Records with an inconclusive call do not appear. The source made the active and inactive calls. The call rests on the fitted dose curve; in most records, active means well fitted cell-killing curve with a large enough effect in the repeat runs; inconclusive means weak or mixed curves, or effect the other way; inactive means flat fitted curve, though single readings scatter.
assay: cAMP Responsive Elements (CRE) small molecule agonists, cell-based qHTS assay: qHTS cell viability counter screen (AID 2060914); details: CRE-bla HEK293T viability, CellTiter-Glo luminescence, 5 h; series mostly up to 92.4 µM; activity change, negative = cytotoxicity: at the top concentration; further: nearly all actives have a fitted effect of over 50% in size
How it was run: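 Cytotoxicity counter screen multiplexed with the CRE-bla reporter assay in HEK 293T cells: 3 h compound exposure at 37 °C, followed by CellTiter-Glo luminescence measured in the same wells.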
On the % scale 0 is the no-effect control and ±100 the full control effect; potency means the concentration at half of the fitted maximal effect.

Row | Compound | activity change, negative = cytotoxicity | Potency
1 | CC(CC(C)(C)C)CC(C)(C)CC(C)(C)C (stereo not given) | 15.8% [at 42.5 µM] (inactive) | –
2 | CCOC(N)=O | – | inactive
3 | COC(=O)c1c(C)cc(O)c(C)c1O | 12.2% (inactive) | –
4 | CCOB(OCC)OCC | 1.65% (inactive) | –
5 | CC(C)(C)C(=O)CC(=O)C(C)(C)C | -3.55% (inactive) | –
6 | O=C(CCBr)N1CCN(C(=O)CCBr)CC1 | 1.51% [at 42.5 µM] (inactive) | –
7 | O=C(Nc1ncc([N+](=O)[O-])s1)c1cccs1 | – | 11.9 µM (active)
8 | CN(C[C@@H](CC[N+]12CCC(C3CCCCC3)(CC1)CC2)c1ccc(Cl)c(Cl)c1)C(=O)c1cc(C(F)(F)F)cc(C(F)(F)F)c1 | -0.0559% (inactive) | –
9 | CCCCCCCCCC(C)=O | 1.9% (inactive) | –
10 | O=C(CCCN1CCN(c2ccccn2)CC1)c1ccc(F)cc1 | -11.2% [at 42.5 µM] (inactive) | –
11 | CCC(C)C=O (stereo not given) | – | inactive
12 | O=C1OC2(c3ccc(O)cc3Oc3cc(O)ccc32)c2ccccc21 | 6.83% (inactive) | –
13 | Nc1ccn([C@@H]2O[C@H](CO)[C@@H](O)C2O)c(=O)n1 (stereo not given in full) | 5.38% (inactive) | –
14 | Nc1c(CC(=O)O)cccc1C(=O)c1ccc(Br)cc1 | -0.336% [at 42.5 µM] (inactive) | –
15 | Cc1cc2c(C(C)C)c(O)c(O)c(C=O)c2c(O)c1-c1c(C)cc2c(C(C)C)c(O)c(O)c(C=O)c2c1O | – | 26.6 µM (active)
16 | COC(/C=C(\C)CCC=C(C)C)OC | -0.937% (inactive) | –
17 | O=c1cc(-c2ccccc2)oc2cc(O)cc(O)c12 | 10.8% (inactive) | –
18 | CC1(C)C(=O)NC(=O)N1CO | -2.06% (inactive) | –
19 | C=C1CC[C@H](O)C/C1=C\C=C1/CCC[C@]2(C)[C@@H]([C@H](C)CCCC(C)C)CC[C@@H]12 | 0.614% (inactive) | –
20 | CCC(=O)C(=O)CC | -11.8% (inactive) | –

Row | Compound | activity change, negative = cytotoxicity | Potency
21 | CC/C=C\CC/C=C/CO | 17.4% (inactive) | –
22 | CC[C@@H]([C@H](C)O)n1ncn(-c2ccc(N3CCN(c4ccc(OC[C@@H]5CO[C@@](Cn6cncn6)(c6ccc(F)cc6F)C5)cc4)CC3)cc2)c1=O | – | 26.6 µM (active)
23 | Nc1cccnc1N | -0.0798% (inactive) | –
24 | CCCCC(CC)CN1CN(CC(CC)CCCC)CC(C)(N)C1 (stereo not given) | -0.857% [at 42.5 µM] (inactive) | –
25 | NC(=O)c1cccc([N+](=O)[O-])c1 | 6.07% (inactive) | –
26 | CCc1ccccc1O | – | inactive
27 | CN1[C@@H]2CC[C@H]1CC(NC(=O)n1c(=O)[nH]c3ccccc31)C2 (stereo not given in full) | 1.03% [at 42.5 µM] (inactive) | –
28 | O=C1OC(=O)c2cc(Oc3ccc4c(c3)C(=O)OC4=O)ccc21 | 5.49% (inactive) | –
29 | C[C@H]1O[C@H](O[C@H]2[C@H](O)[C@@H](O)[C@@H](O[C@H]3[C@H](O)[C@@H](O)[C@H](O)O[C@@H]3CO)O[C@@H]2CO)[C@H](O)[C@@H](O)[C@@H]1N[C@H]1C=C(CO)[C@@H](O)[C@H](O)[C@H]1O | 1.35% [at 42.5 µM] (inactive) | –
30 | CC(C)=CCO | – | inactive
31 | CCc1cc(Cc2cc(CC)c(N)c(CC)c2)cc(CC)c1N | -5.47% (inactive) | –
32 | Cc1cc(C)c(N=Nc2c(O)c(S(=O)(=O)O)cc3cc(S(=O)(=O)O)ccc23)cc1C | 4.39% [at 8.39 µM] (inactive) | –
33 | CN(C(=O)CCCOc1ccc2[nH]c(=O)ccc2c1)C1CCCCC1 | 2.84% [at 42.5 µM] (inactive) | –
34 | CC(=O)[C@H]1CC[C@H]2[C@@H]3CCC4=CC(=O)CC[C@]4(C)[C@H]3CC[C@]12C | -17.9% (inactive) | –
35 | O=C(N/N=C/c1ccc([N+](=O)[O-])o1)c1ccc(O)cc1 | -16.8% [at 42.5 µM] (inactive) | –
36 | CCOC(=O)c1ccc(OC(=O)CCCCCN=C(N)N)cc1 | -0.626% [at 42.5 µM] (inactive) | –
37 | NC(Cc1c[nH]c2ccccc12)C(=O)O (stereo not given) | 12.7% [at 42.5 µM] (inactive) | –
38 | CCCCCCCCCCCCCC(=O)OCC | 9.48% (inactive) | –
39 | CC(C)=CCCC(C)C=O (stereo not given) | 8.41% (inactive) | –
40 | C[C@H]1c2cccc(O)c2C(O)=C2C(=O)[C@]3(O)C(O)=C(C(N)=O)C(=O)[C@@H](N(C)C)[C@@H]3[C@@H](O)[C@@H]21 | 2.43% [at 42.5 µM] (inactive) | –
